Source: PubChem (Broad Institute)
Not all results are given here.
aSyn 5UTR act = Activators via SNCA 5'UTR binding, MLPCN. alpha-synuclein 5'UTR reporter, activators screen. activity score, % (tested at 7.5 µM), hits read low. 7.1% of 300,000 active. AID 1814; in the data active means activity score below about -60%
A number is an active result; – = inactive.

SMILES	aSyn 5UTR act
O=[N+]([O-])c1cc(-c2nnc(C34CC5CC(CC(C5)C3)C4)o2)cc([N+](=O)[O-])c1	-97
Cc1cc(C(=O)N/N=C/c2c[nH]c3ccccc23)c(C)o1	-81.0
Cc1cc(C(=O)Nc2ccc([N+](=O)[O-])cn2)cs1	-137
Cc1cc2ccccn2c1C(=O)Nc1ccccc1	-109.1
O=C(COC(=O)c1cccs1)c1ccc2ccccc2c1	-121
COc1cc(/C=C(/C#N)c2nc3ccccc3[nH]2)ccc1OCC(=O)Nc1ccccc1C(C)C	–
Cc1cccc(OCC(=O)N2CCC(c3ccccc3)C2)c1 (stereo not given)	-158.3
O=C(Nc1ccc(N2CCCCC2)c(Cl)c1)c1ccc2c(c1)OCCO2	-132.3
O=C(NC(=S)Nc1ccccc1F)C1CCCCC1	-87.8
CC(C)C(=O)Nc1cccc(NC(=S)NC(=O)c2ccc3c(c2)OCO3)c1	-158.2
COc1ccccc1NC(=O)c1cc2ccccc2o/c1=N\O	-129
N#CC1=C2SC=C(c3ccc(Br)cc3)N2CCCC1=O	-257
O=C(NC1CCCCC1)c1cc(-c2cccs2)on1	-160.9
CN(C)C(=O)c1cc(-c2ccccc2)no1	-80
O=C(CN1CCCCC1)Nc1nc(-c2ccc(F)c(F)c2)cs1	-99.5
COc1ccc(/C=N/NC(=O)c2ccn[nH]2)cc1CSc1ccccn1	-66.8
Cc1ccccc1OCc1nc2ccccc2c(=O)n1N	-113
CN(C)CC/C=C1/c2ccccc2CS(=O)(=O)c2ccccc21	-74
Cc1[nH]c2ccccc2c1C(=O)CN1C(=O)NC2(CC(C)CC(C)(C)C2)C1=O (stereo not given)	–
O=S(=O)(Cc1cc(-c2ccc(Cl)cc2)no1)c1ccccc1	-173
CCSc1nnc(NC(=O)C(C)(C)C)s1	-107
COc1ccc(-c2coc3cc(O)cc(O)c3c2=O)cc1	-114.6
Oc1c(C(Nc2cccc(C(F)(F)F)c2)c2ccncc2)ccc2cccnc12 (stereo not given)	–
Cc1nc2ccc(NC(=O)c3sccc3C)cc2s1	-164
O=C(O)c1cccc(-n2cc(-c3cccc(C(F)(F)F)c3)cn2)c1	-128
SMILES	aSyn 5UTR act
COc1cc(/C=N/NC(=S)NC2CC3CC2C2C=CCC32)ccc1O (stereo not given)	-116.1
Cc1nc2oc3ccc(F)cc3c(=O)c2cc1C(=O)NC(C)(C)C	-76
COc1cc(/C=N/NC(=O)CN2CCCCC2)ccc1OCc1ccc(Br)cc1	-154
COc1cc(/C=N/Nc2nc(N3CCCC3)nc(N3CCCC3)n2)ccc1OCc1ccccc1F	-72
COc1cc(OC)cc(C(=O)Oc2c(CN3CCOCC3)cc(Cl)c3cccnc23)c1	–
c1ccc(-c2noc(-c3ccc4c(c3)OCO4)n2)nc1	–
CC(=O)N(/N=C1\Sc2ccccc2C1=O)c1cccc(C)c1	-127
O=c1cc(-c2ccc3c(c2)OCO3)oc2ccccc12	-296.7
CCOc1cccc(OCCn2cnc3ccccc3c2=O)c1	-79
COc1ccc(CCNC(=O)c2cc3c(=O)n4cccc(C)c4nc3n(CCCN3CCOCC3)c2=N)cc1	-67.3
Cc1ccc(/C=N/Nc2ccc(Cl)c(C(=O)O)c2)s1	-153
Oc1ccc(N=C/C=C/c2cccc(Br)c2)cc1-c1nc2ccccc2s1	-98.5
CC(C)(C)n1cnc2cc(NS(=O)(=O)c3ccccc3)ccc21	-74
Cc1ccc(NC(=O)COc2ccc(Br)cc2C)cc1	-101.8
CCOC(=O)N1CCN(S(=O)(=O)c2ccc(C(=O)NNc3nc4ccc(Cl)cc4s3)cc2)CC1	–
C=C(C)CSc1nnc(-c2ccc(OC)cc2)n1N	-102.7
Cc1ccc(O)c(C(=O)c2cnn(-c3ccccc3)c2)c1	-67.7
Oc1c(C(c2ccccc2Cl)N2CCCC2)ccc2cccnc12 (stereo not given)	–
O=C(Nc1nc2ccccc2n1CCN1CCOCC1)c1cn(-c2ccccc2)nc1-c1ccccc1	–
CCOC(=O)Cc1cnc(NC(=O)c2ccccc2)s1	-112.8
Clc1cc2nc3ccccn3c2cc1Cl	-115
COC(=O)Cc1csc(Nc2ccccc2Cl)n1	-86.1
O=C(N/N=C/c1ccc(-n2ccnc2)cc1)c1cccs1	-78
COc1ccc(-n2nc([N+](=O)[O-])c(=NCCC3=CCCCC3)n2O)cc1	-81.8
O=[N+]([O-])c1ccc(/C=N/Nc2nc3ccccc3o2)cc1	-186.4
SMILES	aSyn 5UTR act
CCc1cc2c(C)ccc(C)c2nc1SCC(=O)Nc1cc(C)on1	–
COC(=O)c1c(NC(=O)c2ccc(OC(C)C)cc2)sc2c1CC(C)(C)NC2(C)C	–
CCCn1c(N2CCN(CC(=O)c3c(C)n(C)c4ccc(OC)cc34)CC2)nc2c1c(=O)[nH]c(=O)n2C	–
CC(C)NC1=C(Cl)C(=O)c2ccccc2C1=O	-91
O=C(CSc1cccs1)Nc1cccc2ccccc12	-112
O=C(CSc1ccccc1)Nc1ccc2sccc2c1	-78
O=C(Nc1nccs1)c1ccc(-c2ccccc2[N+](=O)[O-])o1	-135
FC(F)(F)c1cc(Oc2ccccc2Cl)nc(-c2ccccn2)n1	–
O=C(NCCCc1ccccc1)c1ccccc1O	-140
Nc1ccc(NC(=O)NC2CCCCC2)cc1[N+](=O)[O-]	-160.8
N/C(=N\OC(=O)c1ccc2ccccc2c1)c1ccccn1	–
CCCN1CCN(c2ncnc3c2nnn3Cc2ccccc2)CC1	-69
Fc1ccc(-c2nnn(Cc3ccc(F)cc3Cl)n2)cc1	-71
CCc1[nH]nc(C(=O)N/N=C/c2ccncc2)c1C	-70
CCOc1ccc(N(C(=O)c2ccccc2Cl)C2=NC(C)(C)CS2)cc1	-79.0
CCCN1C(=O)c2cccc3c(N4CCCCC4)ccc(c23)C1=O	-83
CC(=O)N1CCN(c2ccc(Nc3ncnc4c3oc3ccccc34)cc2)CC1	-81.4
O/N=C\c1cnc(N2CCN(c3ccccc3)CC2)s1	-74.8
O=c1c2sccc2nc(SCc2cc(=O)n3cc(Br)ccc3n2)n1Cc1ccccn1	-90
O=C(COC(=O)CCc1nc2ccccc2s1)Nc1nc(-c2ccccc2)cs1	-84.2
Cc1cc2cc(C=C(C#N)C#N)c(Cl)nc2cc1C	-74.8
COc1ccc(NC(=O)c2cc(F)c(F)cc2Cl)cc1Cl	-93
Oc1ccccc1Nc1ncnc2c1oc1ccccc12	-88.0
Cn1c(=Nc2ccccc2)sc2ccccc21	-76.6
Cc1ccnc(NC(=O)CCC2CCCCC2)c1	-193.3
SMILES	aSyn 5UTR act
O=C(Nc1nnc(SCc2ccccc2)s1)c1cccs1	-67
Cc1sc(NC(=O)C2CCCCC2)c(C#N)c1-c1ccccc1	-237.3
O=C(Nc1nccs1)OCc1ccccc1	-80
Cn1c(NC(=O)CCc2ccccc2)cc(=O)n(C)c1=O	-186
CCN(CC(=O)Nc1ccc2c(c1)OCCO2)C(=O)/C=C/c1ccc(F)cc1	-70.2
CCOc1ccc(NC(=O)C(c2ccccn2)N(C(=O)CCl)c2ccc(F)cc2)cc1 (stereo not given)	-71.4
CCn1cc(Br)c(C(=O)Nc2ccc(F)c(Cl)c2)n1	-110.0
COc1cccc(NC(=O)C(=O)NCCC2CCCCN2S(=O)(=O)c2cccs2)c1 (stereo not given)	-148.3
COc1ccc(-c2csc(-c3cccnc3)n2)cc1C	-243.4
COc1ccc(CCNC(=O)c2cc(COc3c(C)cccc3C)on2)c(OC)c1	-91
Clc1ccc(CSc2nnc3ccccn23)c(Cl)c1	-75
O=C(/C=C/c1ccccc1)Nc1ccc(CN2CCOCC2)cc1	-87.5
COc1ccccc1N1CCN(c2ccc(-c3ccccc3)nn2)CC1	–
O=C(Nc1ccc(Nc2ccccc2)cc1)c1ccco1	-150.2
COc1ccc(NC(=O)c2cc3cccc(OC)c3oc2=Nc2ccc(C(=O)O)cc2)cc1OC	-116.3
COc1cccc(CCc2nc3ccccc3c(=O)n2N)c1	-68
